Screens: PubChem, National Center for Advancing Translational Sciences (NCATS)
IL1B secr inh – inflammasome signaling inhibition, IL-1 beta readout. THP-1 LPS/ATP IL-1B secretion, AlphaLISA, 16 h; stronger effect = lower value. activity change, % at 57.5 µM. 4.7% of 360,000 active; in the data active = activity change below about -50%; inconclusive = mostly about -30% to -49%
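THP-1 cells pretreated 1 hr with compounds (up to 57.5 uM final), then stimulated with LPS (250 ng/mL final) plus ATP (1.25 mM final); secreted IL-1B measured by AlphaLISA after 16 hr, decreased signal indicating inhibition.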
DT40 TDP1 no CPT – qHTS for Inhibitors of human tyrosyl-DNA phosphodiesterase 1 (TDP1): qHTS in cells in absence of CPT | DT40 Tdp1-/- hTDP1 cells, no CPT, ATP luminescence, 48 h | Potency, µM (doses to about 46.2 µM), usual class: inhibitors | 15% of 420,000 active | AID 686978, 2013; also: nearly all actives have a fitted effect of over 55% in size
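Luminescent ATP content (CellTiter-Glo) served as the growth readout. Knockout chicken DT40 cells expressing human TDP1 were exposed to compounds without camptothecin for a minimum 48 hr at 37 °C.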
HT1080 IDH1KD tx – kills HT-1080 cells with IDH1 knockdown | HT-1080 IDH1 knockdown viability, ATP luminescence, 48 h | Potency, µM (titrated, usually from 46.1 µM), most hits filed as cytotoxic | 2% of 360,000 active | AID 686971
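CellTiter-Glo luminescence after 48 h compound exposure at 37 degrees C of IDH1-knockdown HT-1080 cells in 5% FBS RPMI. %Activity scaled between DMSO wells and cell-free media wells, with curves fitted and assigned curve classes.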
HT1080NT lethal – kills 2HG-producing HT-1080-NT fibrosarcoma cells. HT-1080-NT fibrosarcoma viability, CellTiter-Glo ATP luminescence, 48 h. Potency, µM (series often up to 46.1 µM), actives largely listed as cytotoxic. 1.6% of 360,000 active;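 also: NT is the 2HG producing partner of a matched IDH1 knockdown line; nearly all actives have a fitted effect of over 55% in size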
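Luminescent CellTiter-Glo readout after 48 hours of compound exposure at 37 degrees C defined viability of HT-1080-NT cells. Activity was normalized to DMSO wells and cell-free media wells; concentration-response curves were fitted and assigned curve classes.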
DT40 TDP1 CPT – DT40-hTDP1 cell growth loss with CPT; chicken DT40 Tdp1-/-;hTDP1 cells + 20 nM CPT, ATP luminescence, 48 h; Potency, µM (series often up to 46.2 µM), usual class: inhibitors; 12% of 420,000 active; AID 686979; also: nearly all actives have a fitted effect of over 55% in size
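Chicken DT40 Tdp1-/- cells stably complemented with human TDP1 were seeded at 400 cells/well in medium containing 20 nM camptothecin, exposed to pin-transferred compounds, and grown at 37 °C for at least 48 hr. Viability was read as ATP luminescence.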
Numbers stand for hits; – = inactive; ? = inconclusive; · = not tested or not shown; [ ] = another dose, or the depositor's remark. The list is not random: actives were taken first. Their share in the collection is about 19%. Unless noted, calls follow the shape of the dose curve; as a rule, active = well fitted curve in the direction sought with a large enough effect; inconclusive = small, poorly fitted or top-dose-only effect, or another doubt; inactive = no such curve, though single readings can be large; an effect the other way counts as inactive or inconclusive.

SMILES | IL1B secr inh | DT40 TDP1 no CPT | HT1080 IDH1KD tx | HT1080NT lethal | DT40 TDP1 CPT
N#C/C(=C\c1ccc(OCc2ccccc2)cc1)C(=O)Nc1nc2c(s1)CCN(Cc1ccccc1)C2 | – | 21µM | – | – | 23µM
Cc1c(C(=S)Nc2ccccc2)cnn1-c1ccc([N+](=O)[O-])cc1 | – | ? | – | – | 16µM
COc1cc(Nc2cccc[n+]2C)cc(OC)c1OC | – | – | – | – | –
Cc1cccc(-c2nc(CNC(=O)c3ccco3)cs2)c1 | – | – | – | – | ?
NC(=O)c1cccc(-c2coc3c(C(=O)NCc4ccccc4)cccc23)c1 | – | 18µM | ? | ? | ?
Cc1ccc(C(=O)N2CCN(c3ccc(NC(=O)c4cccnc4)cc3)CC2)cc1 | – | – | – | – | –
COC(=O)c1scc(-c2ccc(C)cc2)c1S(=O)(=O)N1CCN(c2cccc(OC)c2)CC1 | · | 5.8µM | · | · | 9.2µM
O=C(CCCNC(=O)c1ccc(Cl)cc1)Nc1ccccc1C(F)(F)F | – | – | – | – | –
O=C(O)c1ccccc1C(=O)Nc1nc(-c2ccc3ccccc3c2)cs1 | – | – | – | – | –
O=c1c(-c2ccc(F)cc2)nc2cnc(Oc3ccccc3)nc2n1C[C@H]1CCCO1 | · | ? | · | · | –
CC(C)CN(C(=O)COC(=O)CCSc1ccc(Cl)cc1)c1c(N)n(Cc2ccccc2)c(=O)[nH]c1=O | – | 18.4µM | – | – | ?
Cc1nnc(NC(=O)C2CC(=O)N(c3ccc4c(c3)OCCO4)C2)s1 (stereo unspecified) | – | – | – | – | –
CCSc1nc2ccccc2c(OCc2cc(C(=O)OC)ccc2OC)c1C(=O)OC | · | ? | · | · | 18µM
CCN(c1ccccc1)S(=O)(=O)c1cccc(C(=O)NCCN2CCOCC2)c1 | – | – | – | –[9.24 µM] | –
COc1cccc(NC(=O)C2CCCN(c3ncnc4onc(C)c34)C2)c1 (stereo unspecified) | · | 21µM | · | · | 21µM
Cc1c(C(=O)N2CCC[C@H]2C(N)=O)oc2c(F)cccc12 | – | – | – | – | –
O=C(CSc1n[nH]c(-c2ccccc2)n1)NCCCc1ccccc1 | · | 21µM | · | · | ?
Cc1cccc(Nc2c(-c3ccc(O)cc3)nc3ncccn23)c1 | – | ? | – | – | ?
CCOC(=O)c1c(C)[nH]c(C(=O)OC(C(=O)N(C)C)c2ccccc2)c1C (stereo unspecified) | · | 10µM | · | · | 10µM
COC(=O)C1CCN(Cc2ccc3c(c2)CN(C(=O)c2cc(C4CC4)on2)CCO3)CC1 | · | – | · | · | –[9.04 µM]
Cc1ccc(CN2CCCCC2C(=O)Nc2ccc(Oc3cccnc3)cc2)o1 (stereo unspecified) | – | 7.31µM | – | ? | 5.17µM
Cc1ccc(N(CC(=O)N2CC(=O)Nc3ccccc32)S(=O)(=O)c2ccc3c(c2)OCCO3)cc1 | – | – | – | – | –
Cc1cccc(OCC(=O)N(Cc2nnc(-c3ccccc3Cl)o2)C2CC2)c1 | – | ? | – | –[9.24 µM] | 16µM
CC(=O)NCCCc1nc2ccccc2n1Cc1ccc(C)cc1 | – | – | – | – | –
CC(=O)Nc1ccc(S(=O)(=O)N(C)c2ccc(OCC(=O)Nc3ccccc3C(C)=O)cc2)cc1 | – | 20.6µM | – | – | 18.4µM
SMILES | IL1B secr inh | DT40 TDP1 no CPT | HT1080 IDH1KD tx | HT1080NT lethal | DT40 TDP1 CPT
Oc1c(Cl)cc(CN2CCOCC2)c2cccnc12 | – | 1µM | 5.8µM | 7.3µM | 0.65µM
C=CC(=O)Nc1ccc(CN2C(=O)N(c3c(Cl)c(OC)cc(OC)c3Cl)Cc3cnc(NCCCCN(CC)CC)nc32)cc1 | -67 | 13µM | 15µM | 23µM | 12µM
CCOCCCNC(=O)c1cc2c(-c3ccc(Cl)cc3)nn(C)c2s1 | – | ? | ? | – | ?
CC(=O)N1c2c(ccc3ccccc23)C(C)CC12CCCCC2 (stereo unspecified) | – | ? | – | – | ?
CCN1CCN(Cc2ccc(NC(=O)c3ccc(C)c(NC(=O)c4nccn4C)c3)cc2C(F)(F)F)CC1 | -58 | – | – | – | –
CCN(CC)CCNC(=O)c1cnn(-c2ncc3c(n2)-c2ccc(OC)cc2CC3)c1C | · | – | · | · | –[9.04 µM]
COc1ccc(C(C)=O)cc1COC(=O)c1cnc(Cl)c(Cl)c1 | -81.7 | – | – | – | –
COc1cc(NC(=O)Cn2nnnc2-c2ccccc2F)cc(OC)c1OC | · | – | · | · | –
CCCCNC(=O)c1c[nH]c2ccc(S(=O)(=O)N3CCOCC3)cc2c1=O | – | – | ? | – | –
Cc1ccc(OCc2cc(C(=O)N3CCN(C4CCCC4)CC3)no2)cc1C | – | – | – | – | –
COc1ccc(C(C)(O)c2nc(-c3cccc(C#N)c3)cs2)cc1 (stereo unspecified) | – | 21µM | ? | – | 13µM
COc1ccc(-c2csc3ncnc(N4CCN(S(=O)(=O)c5ccc(C)c(C)c5)CC4)c23)cc1 | – | 18µM | – | – | ?
COc1ccc(OC)c(-c2nn(-c3ccccc3)cc2C(=O)NCC(c2ccco2)N2CCCC2)c1 (stereo unspecified) | – | 21µM | – | – | ?
O=C(c1cnc2n(c1=O)CCS2)N1CCN(c2ccc(Cl)c(Cl)c2)CC1 | – | ? | – | – | ?
N#C/C(=C\c1cccc(Br)c1)C(=O)N1CCCCC1 | ? | 12µM | 16µM | 23µM | 13µM
CCOC(=O)c1ccc(NC(=O)CCc2c(C)nc3c(c(C)nn3-c3ccccc3)c2C)cc1 | · | 10µM | · | · | 16µM
COc1ccccc1C(CC(=O)Nc1ccccc1C)c1ccc(OC(C)C)cc1 (stereo unspecified) | – | ? | – | – | ?
O=C(Cc1ccc([N+](=O)[O-])cc1)N1N=C(C2CC2)CC1(O)C(F)(F)F (stereo unspecified) | – | ? | – | – | 26µM
CCc1ccc(CNC(=O)C2CCC(=O)N(CCc3ccc(Cl)cc3)C2)nc1 (stereo unspecified) | – | ? | – | – | ?
C=CCn1c(CCn2c3ccccc3c3ccccc32)n[nH]c1=S | – | – | – | – | –
Cc1cccc(-c2onc3ccc(C4(C)OCCO4)cc23)c1 | – | 15µM | – | – | ?
CC(C(=O)N1c2ccccc2CC1C)N1CCN(S(=O)(=O)c2ccccc2F)CC1 (stereo unspecified) | – | ? | – | – | ?
O=C(COc1ccc(F)cc1Br)N1CCN(S(=O)(=O)/C=C/c2ccccc2)CC1 | -50 | ? | – | – | ?
NS(=O)(=O)c1ccc(NC(=O)/C=C/c2ccc3c(c2)OCO3)cc1 | – | – | 0.73µM | 7.3µM | –
